Molecules are shown by their SMILES. Records with an inconclusive call do not appear. Calls of active or inactive are those of the source. Unless noted, calls come from the whole dose curve; as a rule, active = well fitted curve in the direction sought with a large enough effect; inconclusive = small, poorly fitted or top-dose-only effect, or another doubt; inactive = no such curve, though single readings can be large; an effect the other way counts as inactive or inconclusive.

A short description of test [1]: qHTS for differential inhibitors of proliferation of Plasmodium falciparum line 7G8 (AID 1815).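 Note: parasite growth measured after three days of incubation.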 Note: potency is the fitted concentration of half-maximal effect. On the technique in general: Quantitative high-throughput screening tests each substance at several concentrations.
A short description of test [2]: qHTS for differential inhibitors of proliferation of Plasmodium falciparum line GB4 (AID 1816).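 Note: parasite growth measured after 72 h incubation.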 Particulars: Potency: Plasmodium falciparum GB4 proliferation inhibition.
The nature of test [3]: qHTS for differential inhibitors of proliferation of Plasmodium falciparum line 3D7 (AID 1876). Note: potency is the fitted concentration of half-maximal effect.
Test [4] in a line: qHTS for differential inhibitors of proliferation of Plasmodium falciparum line D10 (AID 1877).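 Note: parasites grown with compound for 72 h before DNA staining.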
Test [5] can be described thus: qHTS for differential inhibitors of proliferation of Plasmodium falciparum line Dd2 (AID 1882).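 Note: series mostly up to about 29 µM; compound exposure of 72 h on infected erythrocytes; nearly all actives have a fitted effect of over 65% in size.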 The conditions noted are these: Potency: Plasmodium falciparum Dd2 proliferation inhibition. Put shortly: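 RBC culture, 0.3% parasitemia / 2.5% Hct final; cpd added by pin tool in DMSO; 72 h, 37 C, 5% CO2; lysis buffer + SYBR Green I, o/n RT dark; FI 485/535; norm. to artemisinin 0.29 uM and DMSO.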

Test [6] can be described thus: qHTS for differential inhibitors of proliferation of Plasmodium falciparum line HB3 (AID 1886).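 Note: parasites grown with compound for 72 h before SYBR Green readout.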 Note: potency is the fitted concentration of half-maximal effect. Particulars: Potency: Plasmodium falciparum HB3 proliferation inhibition.
The target of test [7] is ATP-dependent DNA helicase Q1 (Homo sapiens) (UniProt P46063). The experiment in a line: qHTS Validation Assay for Inhibitors of RecQ-Like Dna Helicase 1 (RECQ1) (AID 2353). Put shortly:
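RECQ1T1 50 nM; forked duplex (20 bp + 30-nt ss tails) 200 nM, ATP 2 mM final; pH 8.0, 2 mM MgCl2, 2.5 ug/ml poly(dI-dC); 15 min compound preincubation; discontinuous kinetic read over 2 h at RT.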

For test [8], the target named is RecQ-like DNA helicase BLM (Homo sapiens) (UniProt P54132). The experiment in a line: qHTS Validation Assay for Inhibitors of Bloom's syndrome helicase (BLM) (AID 2364). The procedure, abridged: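 BLM 50 nM in 25 mM Tris-HCl pH 8.0, 5 mM NaCl, 2 mM MgCl2, 1 mM DTT, 0.01% Tween-20, 2.5 ug/ml poly(dI-dC); 15 min cpd preinc, RT. Start: 200 nM forked DNA + 2 mM ATP (final). TAMRA read, 2 reads 2 h apart.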

A short description of test [9]: Cytometric Cell-Based qHTS for Inhibitors of the mTORC1 Signaling Pathway in MEF (Tsc2-/-, p53-/-) Cells (AID 2660).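 Note: Tsc2 and p53 null MEFs carrying empty vector with compound for 24 h; percent of cells above a phospho-rpS6 to PI ratio cutoff in each well; series mostly up to about 38 µM.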 Put shortly: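 Cells are plated, treated with compound for 24 hrs at 37 degree Celsius, then fixed, blocked and immunostained for phospho-rpS6 Ser235/236. Propidium iodide counterstain follows. Per-well % positive cells is derived from the PI-normalized phospho-S6 signal.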

A short description of test [10]: Validation screen for small molecules that induce DNA re-replication in MCF 10A normal breast cells (AID 463097). Note: nearly all actives have a fitted effect of over 60% in size. The procedure, abridged:
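MCF 10A cells exposed to compound 48 hr at 37 C, 5% CO2, then Hoechst-stained 40 min. Laser-scanning imaging of nuclear DNA content (405 nm ex, 500-530 nm em); re-replication scored as rise in nuclei with elevated fluorescence intensity.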

For test [11], the target named is Ubiquitin carboxyl-terminal hydrolase 2 (Homo sapiens) (UniProt O75604). The test can be described thus: qHTS Validation Assay for Inhibitors of Ubiquitin-specific Protease USP2a Using CHOP2 as the Reporter (AID 463106). Put shortly: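 Inhibition is expressed relative to NEM as the full-inhibition control, with concentration-response curves classed by fit quality, magnitude and activity. Enzyme (USP2 core, 10nM) meets 25nM Ub-CHOP2 after compound preincubation; readings are taken at 60min.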
Ubiquitin carboxyl-terminal hydrolase 2 (Homo sapiens), sequence (O75604 whole entry, looked up): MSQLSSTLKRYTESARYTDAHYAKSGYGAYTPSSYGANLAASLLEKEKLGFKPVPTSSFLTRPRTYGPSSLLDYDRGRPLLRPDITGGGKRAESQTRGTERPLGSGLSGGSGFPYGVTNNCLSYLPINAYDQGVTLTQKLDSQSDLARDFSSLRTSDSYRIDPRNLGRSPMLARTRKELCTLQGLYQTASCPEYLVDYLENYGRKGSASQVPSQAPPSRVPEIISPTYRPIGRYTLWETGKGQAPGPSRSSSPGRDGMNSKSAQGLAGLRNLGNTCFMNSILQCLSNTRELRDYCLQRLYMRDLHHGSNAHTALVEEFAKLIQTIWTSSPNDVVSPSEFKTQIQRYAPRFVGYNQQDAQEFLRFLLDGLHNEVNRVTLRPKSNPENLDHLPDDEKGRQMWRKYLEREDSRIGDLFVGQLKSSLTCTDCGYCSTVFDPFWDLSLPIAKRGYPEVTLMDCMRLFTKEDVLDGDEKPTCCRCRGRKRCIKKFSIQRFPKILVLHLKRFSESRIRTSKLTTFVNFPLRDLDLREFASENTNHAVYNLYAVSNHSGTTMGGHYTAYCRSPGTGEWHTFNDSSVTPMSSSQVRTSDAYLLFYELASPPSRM

Test [12] deals with DNA polymerase III PolC-type (Bacillus subtilis (strain 168)) (UniProt P13267). The test can be described thus: qHTS Validation Assay for the Inhibitors of DNA Replication in Gram-Positive Bacteria (AID 485295). Note: potency is the fitted concentration of half-maximal effect. Put shortly:
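Reconstituted B. subtilis Pol III holoenzyme (PolC, beta clamp, SSB, primase) preincubated with compound, then M13Gori single-stranded circular template with dNTPs/NTPs added; room temperature reaction. Stopped with EDTA/PicoGreen; dsDNA fluorescence read, EDTA as full-inhibition control.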

Test [13] deals with Tumor susceptibility gene 101 protein (Homo sapiens) (UniProt Q99816). The test can be described thus: qHTS Validation Assay for Iinhibitors of HIV-1 Budding by Blocking the Interaction of PTAP/TSG101 (AID 485342; calls by dose curve). Put shortly:
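Tsg101 binding domain (10 uM) with FITC-labeled PTAP peptide (50 nM) in HEPES pH 7.5 buffer, 20 min at r.t. with compounds. Binding measured by fluorescence polarization.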

A short description of test [14]: qHTS Validation Assay to Find Inhibitors of Chronic Active B-Cell Receptor Signaling (AID 485345; active = well fitted curve in the direction sought with a large enough effect in the main read-out, with a control signal flat, not every such curve was filed as active). Put shortly: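 TMD8 ABC-DLBCL cells with dox-inducible green luciferase–IκBα fusion and red native luciferase; compounds 46 uM–3 nM, 4 h at 37C with doxycycline in 0.5% FBS IMDM. Green/red ratio normalized to basal and 10 uM MG-132.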
For test [15], the target named is Beta-2 adrenergic receptor (Homo sapiens) (UniProt P07550). The experiment in a line: qHTS validation assay of beta-arrestin-biased ligands of beta2-adrenergic receptor (AID 485366). The procedure, abridged:
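Compound series up to 46 microM applied to beta2-AR/beta-arrestin Tango cells, 18 hr, 37 degrees C, 5% CO2. Read-out: tTA-driven luciferase luminescence, converted to %Activity; concentration-response curves assigned curve classes.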

The nature of test [16]: Quantitative high throughput screen for delayed death inhibitors of the malarial parasite plastid, 96 hour incubation (AID 488745). Note: nearly all actives have a fitted effect of over 70% in size. Note: potency is the fitted concentration of half-maximal effect. Put shortly:
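Luciferase-expressing P. falciparum, infected RBCs 2% Hct/0.1% parasitemia (final); 96 h cpd exposure, 37 C, 5% CO2; RPMI 1640 + 0.5% Albumax, bicarbonate, gentamycin. Readout: luminescence loss = growth inhibition.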

Test [17] addresses Ferritin light chain (Equus caballus) (UniProt P02791). The test can be described thus: qHTS Validation Assay for Identification of Novel General Anesthetics (AID 2323). Note: series mostly up to about 77 µM. Put shortly:
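Horse-spleen apoferritin (10 uM) in PBS with 50% saturated 1-aminoanthracene; compounds pin-transferred, 10 min at room temperature. Fluorescence read at 380/535 nm, normalized to free 1-AMA and 1-AMA/apoferritin values; four-parameter Hill fit.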

The nature of test [18]: qHTS for differential inhibitors of proliferation of Plasmodium falciparum line W2 (AID 1883).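 Note: parasites grown with compound for 72 h before lysis and staining.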 Note: potency is the fitted concentration of half-maximal effect. Particulars: Potency: Plasmodium falciparum W2 proliferation inhibition.
Test [19] can be described thus: qHTS Assay for Modulators of Human Peripheral Myelin Protein 22 (PMP22) Expression/Activity (AID 1967; active = well fitted curve in the direction sought with a large enough effect in the signal ratio; the % refers to the signal ratio). The procedure, abridged: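 Mouse MSC80 Schwann cells carrying Pmp22 promoter–green click beetle luciferase plus EF-alpha–red luciferase control, dosed 24 h at 37 °C. Dual-filter luminescence, overlap-corrected; %Activity from green/red ratio normalised to untreated cells, concentration-response curves fitted.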

ATP-dependent DNA helicase Q1 (Homo sapiens), sequence (P46063 whole entry, looked up): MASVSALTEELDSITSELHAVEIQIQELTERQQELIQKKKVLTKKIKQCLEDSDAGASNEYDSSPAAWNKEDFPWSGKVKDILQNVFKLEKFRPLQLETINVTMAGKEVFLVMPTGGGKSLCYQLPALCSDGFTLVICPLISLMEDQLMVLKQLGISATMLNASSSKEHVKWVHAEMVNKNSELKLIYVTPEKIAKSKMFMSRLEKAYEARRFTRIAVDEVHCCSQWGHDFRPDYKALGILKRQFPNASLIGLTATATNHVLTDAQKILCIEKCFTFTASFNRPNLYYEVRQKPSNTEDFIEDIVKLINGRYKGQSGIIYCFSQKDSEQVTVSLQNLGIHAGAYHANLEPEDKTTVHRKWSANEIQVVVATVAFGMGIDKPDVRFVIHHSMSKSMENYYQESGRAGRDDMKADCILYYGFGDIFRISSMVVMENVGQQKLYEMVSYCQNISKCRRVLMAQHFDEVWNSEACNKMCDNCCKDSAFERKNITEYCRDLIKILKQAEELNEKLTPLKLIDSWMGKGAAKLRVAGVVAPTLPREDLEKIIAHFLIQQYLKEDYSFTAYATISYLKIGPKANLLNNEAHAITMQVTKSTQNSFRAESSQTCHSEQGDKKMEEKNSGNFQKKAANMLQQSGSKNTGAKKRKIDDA
Ferritin light chain (Equus caballus), sequence (P02791 2-175 limits assumed): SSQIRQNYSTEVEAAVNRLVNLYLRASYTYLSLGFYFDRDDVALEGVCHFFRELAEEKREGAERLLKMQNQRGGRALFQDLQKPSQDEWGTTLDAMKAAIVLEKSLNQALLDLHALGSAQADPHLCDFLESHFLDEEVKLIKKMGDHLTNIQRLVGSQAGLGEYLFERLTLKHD
Beta-2 adrenergic receptor (Homo sapiens), sequence (P07550 whole entry, looked up): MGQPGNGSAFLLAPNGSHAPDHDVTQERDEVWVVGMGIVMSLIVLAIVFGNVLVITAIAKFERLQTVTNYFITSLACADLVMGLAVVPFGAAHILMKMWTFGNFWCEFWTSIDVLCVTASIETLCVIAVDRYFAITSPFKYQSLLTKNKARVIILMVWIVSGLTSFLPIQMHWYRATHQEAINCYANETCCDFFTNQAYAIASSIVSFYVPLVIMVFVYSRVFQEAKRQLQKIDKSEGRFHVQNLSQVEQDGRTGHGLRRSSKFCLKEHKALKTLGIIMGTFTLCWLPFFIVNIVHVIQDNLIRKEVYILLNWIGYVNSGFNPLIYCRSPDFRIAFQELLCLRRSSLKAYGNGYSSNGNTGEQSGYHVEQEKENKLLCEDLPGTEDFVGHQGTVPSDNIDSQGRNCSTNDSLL
Tumor susceptibility gene 101 protein (Homo sapiens), sequence (Q99816 whole entry, looked up, the tested form may be a part): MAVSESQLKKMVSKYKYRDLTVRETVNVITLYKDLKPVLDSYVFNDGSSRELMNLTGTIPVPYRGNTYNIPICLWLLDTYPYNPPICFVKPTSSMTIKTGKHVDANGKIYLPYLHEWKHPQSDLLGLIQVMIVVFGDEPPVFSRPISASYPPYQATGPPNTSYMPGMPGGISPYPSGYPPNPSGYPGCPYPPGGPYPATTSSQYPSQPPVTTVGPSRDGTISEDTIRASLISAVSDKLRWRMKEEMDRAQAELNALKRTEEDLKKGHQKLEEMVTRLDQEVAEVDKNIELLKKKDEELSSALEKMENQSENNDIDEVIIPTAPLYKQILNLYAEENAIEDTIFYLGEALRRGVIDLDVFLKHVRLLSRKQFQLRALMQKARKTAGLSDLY
DNA polymerase III PolC-type (Bacillus subtilis (strain 168)), sequence (P13267 whole entry, looked up): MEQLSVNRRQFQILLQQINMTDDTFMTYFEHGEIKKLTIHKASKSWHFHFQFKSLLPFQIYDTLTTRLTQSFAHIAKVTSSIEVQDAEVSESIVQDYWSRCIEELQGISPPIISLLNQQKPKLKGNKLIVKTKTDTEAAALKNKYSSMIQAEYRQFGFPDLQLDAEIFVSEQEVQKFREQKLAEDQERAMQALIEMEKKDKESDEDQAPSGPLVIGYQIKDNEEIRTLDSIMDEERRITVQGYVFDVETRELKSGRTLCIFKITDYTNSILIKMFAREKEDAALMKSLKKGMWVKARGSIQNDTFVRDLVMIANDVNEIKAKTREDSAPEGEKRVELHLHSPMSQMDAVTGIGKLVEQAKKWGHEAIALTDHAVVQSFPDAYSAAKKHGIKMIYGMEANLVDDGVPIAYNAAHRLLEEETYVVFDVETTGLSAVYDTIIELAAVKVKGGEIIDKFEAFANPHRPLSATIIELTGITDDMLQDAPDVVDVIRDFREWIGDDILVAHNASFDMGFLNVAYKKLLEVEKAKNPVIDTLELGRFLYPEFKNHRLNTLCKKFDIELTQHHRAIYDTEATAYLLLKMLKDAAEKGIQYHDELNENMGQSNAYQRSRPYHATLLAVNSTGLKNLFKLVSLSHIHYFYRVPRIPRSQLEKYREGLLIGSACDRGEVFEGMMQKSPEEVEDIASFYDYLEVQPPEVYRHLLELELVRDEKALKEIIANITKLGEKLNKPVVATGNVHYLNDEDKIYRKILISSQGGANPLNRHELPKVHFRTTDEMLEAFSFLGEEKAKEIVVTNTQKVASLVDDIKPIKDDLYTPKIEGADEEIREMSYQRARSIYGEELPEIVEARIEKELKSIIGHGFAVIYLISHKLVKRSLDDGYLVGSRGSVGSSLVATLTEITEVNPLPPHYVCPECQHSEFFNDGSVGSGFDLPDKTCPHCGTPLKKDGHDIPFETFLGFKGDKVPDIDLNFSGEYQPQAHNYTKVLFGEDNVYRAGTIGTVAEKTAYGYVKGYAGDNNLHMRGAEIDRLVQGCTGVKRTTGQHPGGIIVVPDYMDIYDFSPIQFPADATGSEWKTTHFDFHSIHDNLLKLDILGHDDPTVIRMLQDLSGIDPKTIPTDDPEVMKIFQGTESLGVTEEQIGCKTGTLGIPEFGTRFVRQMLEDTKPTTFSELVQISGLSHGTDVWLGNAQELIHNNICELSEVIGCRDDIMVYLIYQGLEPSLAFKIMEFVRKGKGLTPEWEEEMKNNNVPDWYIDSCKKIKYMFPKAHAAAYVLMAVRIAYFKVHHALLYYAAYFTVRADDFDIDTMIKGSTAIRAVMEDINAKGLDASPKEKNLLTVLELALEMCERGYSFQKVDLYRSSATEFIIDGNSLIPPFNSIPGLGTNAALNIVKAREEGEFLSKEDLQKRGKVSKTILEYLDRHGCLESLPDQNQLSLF

As for `CC(C)COC(=O)OCN1C(=O)CN(CCN2CC(=O)N(COC(=O)OCC(C)C)C(=O)C2)CC1=O`, the Potency entry in test [1], in test [2], in [3], in test [4], in test [5] and in [6] was “inactive” in each case. For the same molecule, the Potency entry in [12] and in [16] was “inactive” throughout. The call in [7], in [8], in test [9], in test [10], in test [11] and in test [13] was inactive. Moreover, the result in test [14] and in test [15] was inactive.
Regarding `C[C@]12CC[C@@H]3c4ccc(O)cc4CC[C@H]3[C@@H]1CC[C@@H]2O`, the Potency entry in [1], in test [5], in test [6], in test [12] and in [16] was “inactive” in each case. Moreover, the result in test [17], in [7], in test [9], in test [10], in test [11] and in test [13] was inactive. Also, the molecule was classed as inactive in test [15].
Consider `N[C@@H](Cc1cnc[nH]1)C(=O)O`, for which the Potency entry in test [1], in test [2], in test [3], in test [4], in test [5] and in test [18] was “inactive” each time. Also, the Potency entry in [6], in test [12] and in [16] was “inactive” throughout. The result in [19], in test [17], in test [7], in test [9], in [10] and in test [11] was inactive. For the same molecule, the molecule was called inactive in test [13], in test [14] and in test [15].
`O=C(O)c1cc2cc(Cc3cccnc3)ccc2o1`: the Potency entry in [1], in test [2], in [3], in test [4], in test [5] and in test [18] was “inactive” each time. Moreover, the Potency entry in [6], in test [12] and in test [16] was “inactive” in each case. Moreover, the outcome in test [19], in test [17], in test [7], in test [9], in test [10] and in test [11] was inactive. Also, the outcome in test [13], in test [14] and in test [15] was inactive.
`Nc1cc(Cl)c(NC2=NCCN2)c(Cl)c1`: the Potency entry in test [1], in test [3], in test [4], in test [5], in test [6] and in test [12] was “inactive” throughout. Moreover, the Potency result in test [16] is “inactive”. Moreover, the molecule was called inactive in test [19], in test [17], in [7], in test [9], in test [10] and in test [11]. Besides, the outcome in test [13], in test [14] and in [15] was inactive.
On to `Oc1ccc(O)cc1`, for which the Potency in test [1] was 8.91 µM (active); in [3], 11.2 µM (active); in test [18], 12.6 µM (active); in test [6], 12.6 µM (active); in test [12] it was 5.32 µM (active); in test [16], 10.4 µM (active). Moreover, the molecule was classed as inactive in test [17], in test [7], in test [11], in test [13], in test [14] and in test [15].

The values above are taken from PubChem BioAssay (NCATS).
